According to the supplement of paper PMC9950053:
Where a name gives a salt, the structure may show the parent alone.

tested on: Danio rerio larvae (5 dpf); assay: 1-h baseline activity (% time moving, periods 1-6) minus DMSO control (percentage points); higher = more locomotor activity than DMSO larvae; conditions: 10 µM; exposure time: 3 h pre-incubation + 3 h imaging
Protocol: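 Wild-type 5 dpf zebrafish larvae (n=48 per drug, 96-well plates, 28.5 °C) were exposed to Tocris FDA-approved library compounds at 10 µM (0.1% DMSO) for 3 h before and 3 h during imaging. Images were taken every 6 s during visual (moving coloured lines) and acoustic stimuli, and larvae were tracked with the DeepLabCut-based Z-LaP Tracker. Each behavioural measure is the treated-group mean minus the DMSO vehicle control mean (n=844), in percentage points. This mapping covers compounds with 4-character plate codes.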

| SMILES | 1-h baseline activity |
| --- | --- |
| CCCN(CCC)S(=O)(=O)c1ccc(C(=O)O)cc1 [Probenecid] | -2.34 |
| COc1cc2nc(N3CCN(C(=O)c4ccco4)CC3)nc(N)c2cc1OC [Prazosin hydrochloride] | -4.14 |
| CNC(=O)c1ccccc1Sc1ccc2c(/C=C/c3ccccn3)n[nH]c2c1 [Axitinib] | -3.55 |
| Clc1ccc(COC(Cn2ccnc2)c2ccc(Cl)cc2Cl)c(Cl)c1 (stereo not given) [Miconazole nitrate] | -19.7 |
| Cc1cccc(C)c1OCC(C)N (stereo not given) [Mexiletine hydrochloride] | 3.37 |
| CC(C)c1nc(CN(C)C(=O)N[C@H](C(=O)N[C@@H](Cc2ccccc2)C[C@H](O)[C@H](Cc2ccccc2)NC(=O)OCc2cncs2)C(C)C)cs1 [Ritonavir] | -4.53 |
| COc1ccc(C[C@@H](C)NC[C@H](O)c2ccc(O)c(NC=O)c2)cc1 [Arformoterol tartrate] | 41.7 |
| COc1cc2ncnc(Nc3ccc(F)c(Cl)c3)c2cc1OCCCN1CCOCC1 [Iressa] | -6.95 |
| CC(C)(C)NC(=O)[C@@H]1C[C@@H]2CCCC[C@@H]2CN1C[C@@H](O)[C@H](Cc1ccccc1)NC(=O)[C@H](CC(N)=O)NC(=O)c1ccc2ccccc2n1 [Saquinavir mesylate] | -10.4 |
| CCOC(=O)[C@H](CCc1ccccc1)N[C@@H](C)C(=O)N1[C@H](C(=O)O)C[C@@H]2CCC[C@@H]21 [Ramipril] | 1.29 |
| COc1cc2nc(N3CCN(C(=O)C4COc5ccccc5O4)CC3)nc(N)c2cc1OC (stereo not given) [Doxazosin mesylate] | -6.93 |
| CCC(=O)O[C@]1(C(=O)SCF)[C@H](C)C[C@H]2[C@@H]3C[C@H](F)C4=CC(=O)C=C[C@]4(C)[C@@]3(F)[C@@H](O)C[C@@]21C [Fluticasone propionate] | 6.52 |
| Nc1ncn([C@H]2C[C@H](O)[C@@H](CO)O2)c(=O)n1 [Decitabine] | 1.07 |
| C=C1[C@H](CO)[C@@H](O)C[C@@H]1n1cnc2c(=O)[nH]c(N)nc21 [Entecavir] | -2.24 |
| Nc1nc2[nH]cc(CCc3ccc(C(=O)N[C@@H](CCC(=O)O)C(=O)O)cc3)c2c(=O)[nH]1 [Pemetrexed] | -1.52 |
| Cn1cnc([N+](=O)[O-])c1Sc1ncnc2[nH]cnc12 [Azathioprine] | 7.62 |
| CCCc1nc(C(C)(C)O)c(C(=O)O)n1Cc1ccc(-c2ccccc2-c2nnn[nH]2)cc1 [Olmesartan] | 10.4 |
| CN(C)CCc1c[nH]c2ccc(Cn3cncn3)cc12 [Rizatriptan benzoate] | -3.79 |
| COc1cc(Nc2c(C#N)cnc3cc(OCCCN4CCN(C)CC4)c(OC)cc23)c(Cl)cc1Cl [Bosutinib] | -17.1 |
| CC1CNc2c(cccc2S(=O)(=O)N[C@@H](CCCNC(=N)N)C(=O)N2CC[C@@H](C)C[C@@H]2C(=O)O)C1 (stereo not given in full) [Argatroban] | 3.52 |

| SMILES | 1-h baseline activity |
| --- | --- |
| CC(C)CN(C[C@@H](O)[C@H](Cc1ccccc1)NC(=O)O[C@H]1CO[C@H]2OCC[C@H]21)S(=O)(=O)c1ccc(N)cc1 [Darunavir] | 10.3 |
| COCCCOc1cc(C[C@@H](C[C@H](N)[C@@H](O)C[C@H](C(=O)NCC(C)(C)C(N)=O)C(C)C)C(C)C)ccc1OC [Aliskiren hemifumarate] | -5.54 |
| NC(=O)N1c2ccccc2C=Cc2ccccc21 [Carbamazepine] | -4.18 |
| Cc1cccc(CN2CCN(C(c3ccccc3)c3ccc(Cl)cc3)CC2)c1 (stereo not given) [Meclizine dihydrochloride] | 20.8 |
| CCOc1nc2cccc(C(=O)O)c2n1Cc1ccc(-c2ccccc2-c2noc(=O)[nH]2)cc1 [Azilsartan] | 1.25 |
| OC(CNCC(O)C1CCc2cc(F)ccc2O1)C1CCc2cc(F)ccc2O1 (stereo not given) [Nebivolol hydrochloride] | -2.33 |
| CC(C)[C@H]1CC[C@H](C(=O)N[C@H](Cc2ccccc2)C(=O)O)CC1 [Nateglinide] | 3.52 |
| CCCCC(=O)N(Cc1ccc(-c2ccccc2-c2nnn[nH]2)cc1)[C@H](C(=O)O)C(C)C [Valsartan] | 3.3 |
| OCCN(CCO)c1nc(N2CCCCC2)c2nc(N(CCO)CCO)nc(N3CCCCC3)c2n1 [Dipyridamole] | -3.7 |
| NS(=O)(=O)c1cc(C(=O)O)c(NCc2ccco2)cc1Cl [Furosemide] | 5.77 |
| CN1CC(=O)N2[C@H](c3ccc4c(c3)OCO4)c3[nH]c4ccccc4c3C[C@@H]2C1=O [Tadalafil] | 10.9 |
| CCCCC1=NC2(CCCC2)C(=O)N1Cc1ccc(-c2ccccc2-c2nnn[nH]2)cc1 [Irbesartan] | 1.48 |
| CN/C(=N\CCSCc1nc[nH]c1C)NC#N [Cimetidine] | 0.11 |
| CN(CCOc1ccc(NS(C)(=O)=O)cc1)CCc1ccc(NS(C)(=O)=O)cc1 [Dofetilide] | -0.169 |
| CC(=O)O[C@H]1C(=O)[C@@]2(C)[C@H]([C@H](OC(=O)c3ccccc3)[C@]3(O)C[C@H](OC(=O)[C@H](O)[C@@H](NC(=O)c4ccccc4)c4ccccc4)C(C)=C1C3(C)C)[C@]1(OC(C)=O)CO[C@@H]1C[C@@H]2O [Taxol] | 1.47 |
| CCOc1nc2cccc(C(=O)O)c2n1Cc1ccc(-c2ccccc2-c2nnn[nH]2)cc1 [Candesartan] | 2.98 |
| Cc1cn([C@H]2C=C[C@@H](CO)O2)c(=O)[nH]c1=O [Stavudine] | -7.04 |
| CC(C)n1c(/C=C/C(O)CC(O)CC(=O)O)c(-c2ccc(F)cc2)c2ccccc21 (stereo not given) [Fluvastatin sodium] | -0.765 |
| CC[C@H](C)C(=O)O[C@H]1C[C@@H](C)C=C2C=C[C@H](C)[C@H](CC[C@@H]3C[C@@H](O)CC(=O)O3)[C@H]21 [Lovastatin] | -3.77 |
| COC(c1ccccc1)(c1ccccc1)[C@H](Oc1nc(C)cc(C)n1)C(=O)O [Ambrisentan] | 0.292 |
